Inconclusive results are not listed. A call without a number means that no potency is given here. A number with no mark means an inactive call. The source made the active and inactive calls. Calls follow the shape of the dose curve; as a rule, active = well fitted inhibition curve with a large enough effect; inconclusive = small, poorly fitted or top-dose-only effect; inactive = no such curve, though single readings can be large or run the other way.
Assay: Primary qHTS for small molecule stabilizers of the endoplasmic reticulum resident proteome: Secreted ER Calcium Modulated Protein (SERCaMP) assay (AID 1508630)
Conditions: SH-SY5Y GLuc-SERCaMP (Gaussia luciferase released on ER calcium loss) secretion, thapsigargin, luminescence; series mostly up to 38.4 µM
How it was run: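 GLuc-SERCaMP-expressing SH-SY5Y cells, pretreated 16 h with compound, are challenged with thapsigargin to empty ER calcium stores; after 4 h, coelenterazine is added directly to the medium and luminescence is imaged.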

Structure (SMILES) | Potency | activity change, negative = inhibition
CCCCN1C[C@H](O)[C@@H](O)[C@H](O)[C@H]1CO | inactive | –
CN(C)CCC[C@@]1(c2ccc(F)cc2)OCc2cc(C#N)ccc21 | inactive | –
CCO[C@@H]1O[C@H](C(COCc2ccccc2)OCc2ccccc2)[C@H](OCc2ccccc2)[C@H]1O (some centres not stated) | inactive | –
CCNC(=O)NCc1cccc(Cl)c1 | inactive | –
Nc1nc(Cl)nc2c1ncn2[C@@H]1O[C@H](CO)[C@@H](O)[C@@H]1F | inactive | –
CCOC(=O)[C@H](CCc1ccccc1)N[C@@H](C)C(=O)N1[C@H](C(=O)O)C[C@H]2CCCC[C@@H]21 | inactive | –
O=C(N/N=C/c1ccc([N+](=O)[O-])o1)c1ccc(O)cc1 | inactive | –
OC[C@H]1O[C@@H]2O[C@H]3[C@H](O)[C@@H](O)[C@@H](O[C@H]4[C@H](O)[C@@H](O)[C@@H](O[C@H]5[C@H](O)[C@@H](O)[C@@H](O[C@H]6[C@H](O)[C@@H](O)[C@@H](O[C@H]7[C@H](O)[C@@H](O)[C@@H](O[C@H]8[C@H](O)[C@@H](O)[C@@H](O[C@H]1[C@H](O)[C@H]2O)O[C@@H]8CO)O[C@@H]7CO)O[C@@H]6CO)O[C@@H]5CO)O[C@@H]4CO)O[C@@H]3CO | inactive | –
O=C(O)CCc1nc2ccccc2[nH]1 | inactive | –
CCCCCCCCCCCCCCC[C@H](O)[C@@H](N)CO | – | -27.1% [at 3.88 µM]
CC[C@H](c1ccc(O)cc1)[C@@H](CC)c1ccc(O)cc1 | inactive | –
NCCNC(=O)c1ccc(Cl)cn1 | inactive | –
NC(=O)n1c(O)c(C(=O)c2cccs2)c2cc(Cl)ccc21 | inactive | –
CCN(CC)CCOc1ccc2c(c1)C(=O)c1cc(OCCN(CC)CC)ccc1-2 | inactive | –
CCCCCCCCCCCCCC[N+](C)(C)Cc1ccccc1 | inactive | –
CC[C@]12CCCN3CCc4c(n(c5ccccc45)C(=O)C1)[C@@H]32 | inactive | –
NS(=O)(=O)c1cc2c(cc1Cl)NC(CC1CCCC1)NS2(=O)=O (configuration not stated) | inactive | –
CCCCCN=C(N)N/N=C/c1c[nH]c2ccc(OC)cc12 | inactive | –
O=C(O)C(Cc1cc(I)c(O)c(I)c1)c1ccccc1 (configuration not stated) | inactive | –

Structure (SMILES) | Potency | activity change, negative = inhibition
CCc1oc2ccccc2c1C(=O)c1cc(I)c(O)c(I)c1 | inactive | –
CC(=O)OCC1=C(C(=O)O)N2C(=O)[C@@H](NC(=O)CSc3ccncc3)[C@H]2SC1 | inactive | –
CC(C)(C)NC[C@H](O)COc1cccc2c1CCCC2=O | inactive | –
O=C(CN1CCN(Cc2ccc3c(c2)OCO3)CC1)N1c2ccccc2Sc2ccccc21 | inactive | –
CCOc1ccc(NC(C)=O)cc1 | inactive | –
C[N+]1(CC2COC(c3ccccc3)(C3CCCCC3)O2)CCCCC1 (configuration not stated) | inactive | –
CCOC(=O)[C@H](CCc1ccccc1)N[C@@H](C)C(=O)N1[C@H](C(=O)O)C[C@@H]2CCC[C@@H]21 | inactive | –
Cl/C(=C\n1cncn1)c1ccc(Cl)cc1Cl | inactive | –
N/C(=N\N=C\c1ccc(Cl)cc1)N/N=C/c1ccc(Cl)cc1 | inactive | –
C[C@@]12C(=O)OC(=O)[C@]1(C)C1CCC2O1 | inactive | –
CCN(CC)CCOc1ccccc1C(=O)CCc1ccccc1 | inactive | –
O=C1C(O)=C(O)C(=O)C(O)=C1O | inactive | –
CN=C(N)NCCC[C@H](N)C(=O)O | inactive | –
C=C1c2cccc(O)c2C(O)=C2C(=O)[C@]3(O)C(O)=C(C(N)=O)C(=O)[C@@H](N(C)C)[C@@H]3[C@@H](O)[C@H]12 | inactive | –
C[C@@H](O)[C@H]1C(=O)N2C(C(=O)O)=C(S[C@@H]3CN[C@H](CNS(N)(=O)=O)C3)[C@H](C)[C@H]12 | inactive | –
NC(N)=NCc1cccc(I)c1 | inactive | –
Oc1c(Cl)cc(Cl)c(Cl)c1Cc1c(O)c(Cl)cc(Cl)c1Cl | inactive | –
CC(C)[C@@H]1CC[C@@H](C)CC1=O | inactive | –

Reference: PubChem BioAssay (NCATS)
